Consider two compounds from PubChem BioAssay AID2283218 (EPA ToxCast).

Calls of active or inactive are those of the source. The calls were made as follows: active = hit-call score of the fitted dose curve at least 0.9, where 1 is the maximum; inactive = score below 0.9.

This assay deals with human Zeta Chain of T Cell Receptor Associated Protein Kinase 70 (ZAP70), ZAP70 (gene 7535) (UniProt P43403). The assay is described as follows: NVS_ENZ_hZAP70: NovaScreen (NVS) Enzymatic Assay for human Zeta Chain of T Cell Receptor Associated Protein Kinase 70 (ZAP70). As for the experimental part: NVS_ENZ_hZAP70 is a biochemical, single-readout assay that uses extracted gene-proteins in a cell-free assay. Measurements were taken 0 hour after chemical dosing in a 96-well plate.NVS_ENZ_hZAP70 is one of one assay component(s) measured or calculated from the NVS_ENZ_hZAP70 assay. It is designed to make measurements of enzyme activity, a form of enzyme reporter, as detected with fluorescence intensity signals by Fluorescence and electrophoretic mobility shift technology.Data from the assay component NVS_ENZ_hZAP70 was analyzed into 1 assay endpoint. This assay endpoint, NVS_ENZ_hZAP70, was analyzed in the positive analysis fitting direction relative to DMSO as the negative control and baseline of activity. Using a type of enzyme reporter, loss-of-signal activity can be used to understand changes in the enzymatic activity as they relate to the gene ZAP70. Furthermore, this assay endpoint can be referred to as a primary readout, because this assay has produced multiple assay endpoints where this one serves a enzymatic activity function. To generalize the intended target to other relatable targets, this assay endpoint is annotated to the kinase intended target family, where the subfamily is non-receptor tyrosine kinase. […]
human Zeta Chain of T Cell Receptor Associated Protein Kinase 70 (ZAP70), ZAP70 (gene 7535), sequence (P43403 whole entry, looked up): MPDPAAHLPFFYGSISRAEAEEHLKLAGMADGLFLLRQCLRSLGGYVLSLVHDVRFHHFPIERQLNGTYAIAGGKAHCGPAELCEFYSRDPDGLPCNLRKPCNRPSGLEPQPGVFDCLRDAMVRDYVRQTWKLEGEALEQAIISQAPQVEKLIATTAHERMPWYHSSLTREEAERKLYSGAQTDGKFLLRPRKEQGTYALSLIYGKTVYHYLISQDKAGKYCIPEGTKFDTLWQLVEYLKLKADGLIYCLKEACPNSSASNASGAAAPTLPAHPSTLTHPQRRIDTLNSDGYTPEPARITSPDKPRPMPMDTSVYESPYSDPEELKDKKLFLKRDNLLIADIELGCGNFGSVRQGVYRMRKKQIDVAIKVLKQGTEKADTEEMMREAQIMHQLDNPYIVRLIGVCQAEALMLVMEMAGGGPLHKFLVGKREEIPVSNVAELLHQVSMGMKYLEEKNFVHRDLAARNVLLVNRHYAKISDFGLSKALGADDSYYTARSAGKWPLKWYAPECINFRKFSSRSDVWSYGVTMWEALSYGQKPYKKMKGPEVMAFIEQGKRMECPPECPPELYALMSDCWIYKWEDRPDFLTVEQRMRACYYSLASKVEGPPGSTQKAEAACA
As to `O=C(O)C(F)(F)C(F)(F)C(F)(F)C(F)(F)C(F)(F)C(F)(F)C(F)(F)F`, the outcome was inactive.
Take `O=S(=O)(O)C(F)(F)C(F)(F)C(F)(F)C(F)(F)C(F)(F)C(F)(F)C(F)(F)C(F)(F)F`: the AC50 is 12.3 µM (active).
